Assay in all cases: DAPPL (digital affinity profiling via proximity ligation, sequencing); 10 mM Tris-HCl pH 7.5, 50 mM NaCl, 1 mM DTT, 4% glycerol, room temperature, 30 min; GST-TFs on glutathione beads, 16-mer random dsDNA library, 0.1% formaldehyde crosslink after washing; high values mean tight binding
One experiment concerns the target T1, FEV (Homo sapiens, UniProt Q99581 1-238).
T1 sequence: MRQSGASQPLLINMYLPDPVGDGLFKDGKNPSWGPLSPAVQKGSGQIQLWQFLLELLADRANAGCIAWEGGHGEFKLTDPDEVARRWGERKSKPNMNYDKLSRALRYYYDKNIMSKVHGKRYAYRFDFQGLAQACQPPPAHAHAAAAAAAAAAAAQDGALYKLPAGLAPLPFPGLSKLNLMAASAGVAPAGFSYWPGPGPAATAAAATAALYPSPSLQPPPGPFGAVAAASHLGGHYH
Conditions: protein: recombinant; tags: N-terminal GST; dsDNA, one strand shown. The procedure, abridged: (§1)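 Binding signal is each hexamer's read frequency for a factor divided by its frequency in the tag-only sample. The factors were GST-fused human transcription factors from yeast, captured on glutathione beads, DNA-barcoded and pooled with that sample. Pools were incubated with 200 nmole of a random double-stranded 16-mer DNA library in Tris/NaCl/DTT/glycerol buffer at room temperature for 30 min, then washed, crosslinked with 0.1% formaldehyde, proximity-ligated with BsaI/T4 ligase (1 h, 37 °C), PCR-amplified and sequenced on an Illumina NextSeq500.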

For a further experiment, the target named is ETV5 (Homo sapiens, UniProt P41161 1-510). The following applies: protein: recombinant; tags: N-terminal GST; dsDNA, one strand shown. The procedure, abridged:
as §1

Another experiment addresses HSF1 (Homo sapiens, UniProt Q00613 1-529). Conditions: protein: recombinant; tags: N-terminal GST; chain copies: 3; dsDNA, one strand shown. The procedure, abridged: as §1
The target of a further experiment is T2, SPIC (Homo sapiens, UniProt Q8N5J4 1-248).
T2 sequence: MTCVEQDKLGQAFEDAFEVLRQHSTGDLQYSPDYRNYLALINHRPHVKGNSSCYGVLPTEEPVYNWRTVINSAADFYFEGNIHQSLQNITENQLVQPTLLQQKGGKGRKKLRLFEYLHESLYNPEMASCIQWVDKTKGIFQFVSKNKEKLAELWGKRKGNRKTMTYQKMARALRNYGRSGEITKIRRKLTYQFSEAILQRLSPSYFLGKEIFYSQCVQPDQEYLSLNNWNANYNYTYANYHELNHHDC
The following applies: protein: recombinant; tags: N-terminal GST; dsDNA, one strand shown. The procedure, abridged: as §1

A further experiment addresses ELF4 (Homo sapiens, UniProt Q99607 1-663). Conditions: protein: recombinant; tags: N-terminal GST; dsDNA, one strand shown. The procedure, abridged: as §1
The next experiment deals with T3, ELK4 (Homo sapiens, UniProt P28324-2 1-405).
T3 sequence: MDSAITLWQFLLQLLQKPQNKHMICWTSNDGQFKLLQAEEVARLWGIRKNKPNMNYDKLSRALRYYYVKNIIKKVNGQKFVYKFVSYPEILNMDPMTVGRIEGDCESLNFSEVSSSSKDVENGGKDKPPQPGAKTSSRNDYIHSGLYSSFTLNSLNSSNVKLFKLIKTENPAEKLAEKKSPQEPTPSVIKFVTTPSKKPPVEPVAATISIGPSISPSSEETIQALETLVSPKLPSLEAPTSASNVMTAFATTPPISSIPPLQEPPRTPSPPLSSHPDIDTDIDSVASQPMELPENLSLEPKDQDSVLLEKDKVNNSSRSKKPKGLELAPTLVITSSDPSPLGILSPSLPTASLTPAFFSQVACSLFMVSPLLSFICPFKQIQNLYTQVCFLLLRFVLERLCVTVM
The following applies: protein: recombinant; tags: N-terminal GST; dsDNA, one strand shown. The procedure, abridged:
as §1

For a further experiment, the target named is T4, ETV2 (Homo sapiens, UniProt O00321 1-342).
T4 sequence: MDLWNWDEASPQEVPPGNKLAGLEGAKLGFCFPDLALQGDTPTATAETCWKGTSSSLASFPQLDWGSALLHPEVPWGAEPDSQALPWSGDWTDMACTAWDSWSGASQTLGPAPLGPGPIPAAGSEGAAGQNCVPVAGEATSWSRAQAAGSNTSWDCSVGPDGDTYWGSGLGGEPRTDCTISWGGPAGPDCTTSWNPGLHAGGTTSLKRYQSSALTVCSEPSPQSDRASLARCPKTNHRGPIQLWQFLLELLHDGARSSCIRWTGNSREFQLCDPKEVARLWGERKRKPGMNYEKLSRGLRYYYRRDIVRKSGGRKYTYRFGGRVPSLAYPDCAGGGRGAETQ
The following applies: protein: recombinant; tags: N-terminal GST; dsDNA, one strand shown. The procedure, abridged: as §1

In another experiment the target is T5, ELF3 (Homo sapiens, UniProt P78545 1-371).
T5 sequence: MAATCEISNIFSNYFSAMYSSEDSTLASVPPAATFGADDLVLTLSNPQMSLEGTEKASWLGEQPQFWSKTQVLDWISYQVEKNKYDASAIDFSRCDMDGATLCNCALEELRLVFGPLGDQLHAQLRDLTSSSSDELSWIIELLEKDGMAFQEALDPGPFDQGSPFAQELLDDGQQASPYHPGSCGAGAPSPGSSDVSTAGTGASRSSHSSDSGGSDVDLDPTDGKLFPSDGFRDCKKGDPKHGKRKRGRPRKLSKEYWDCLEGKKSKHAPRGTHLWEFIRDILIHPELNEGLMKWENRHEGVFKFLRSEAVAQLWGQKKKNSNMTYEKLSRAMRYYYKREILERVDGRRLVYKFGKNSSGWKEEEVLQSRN
Conditions: protein: recombinant; tags: N-terminal GST; dsDNA, one strand shown. The procedure, abridged: as §1

The target in another experiment is CRX (Homo sapiens, UniProt O43186 1-299). The following applies: protein: recombinant; tags: N-terminal GST; dsDNA, one strand shown. The procedure, abridged:
as §1

Another experiment has as its target ETV1 (Homo sapiens, UniProt P50549 1-477). The following applies: protein: recombinant; tags: N-terminal GST; dsDNA, one strand shown. The procedure, abridged: as §1
Another experiment has as its target T6, ERF (Homo sapiens, UniProt P50548 1-548).
T6 sequence: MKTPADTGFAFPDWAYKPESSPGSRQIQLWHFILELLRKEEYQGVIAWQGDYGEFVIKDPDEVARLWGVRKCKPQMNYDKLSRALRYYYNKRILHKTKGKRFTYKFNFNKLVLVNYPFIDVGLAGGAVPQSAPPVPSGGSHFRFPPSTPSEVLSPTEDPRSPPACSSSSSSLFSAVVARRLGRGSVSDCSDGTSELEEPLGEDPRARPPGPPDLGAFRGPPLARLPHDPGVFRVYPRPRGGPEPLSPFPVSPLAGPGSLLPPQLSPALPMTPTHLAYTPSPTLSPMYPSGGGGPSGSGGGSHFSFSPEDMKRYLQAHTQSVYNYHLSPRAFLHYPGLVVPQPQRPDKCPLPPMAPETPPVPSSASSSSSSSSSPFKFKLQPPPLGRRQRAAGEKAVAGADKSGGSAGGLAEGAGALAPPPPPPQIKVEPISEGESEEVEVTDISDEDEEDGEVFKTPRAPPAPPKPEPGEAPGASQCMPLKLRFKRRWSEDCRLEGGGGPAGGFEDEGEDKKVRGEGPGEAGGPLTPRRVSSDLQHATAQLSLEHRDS
Conditions: protein: recombinant; tags: N-terminal GST; dsDNA, one strand shown. The procedure, abridged: as §1

In the next experiment the target is T7, ETV3L (Homo sapiens, UniProt Q6ZN32 1-361).
T7 sequence: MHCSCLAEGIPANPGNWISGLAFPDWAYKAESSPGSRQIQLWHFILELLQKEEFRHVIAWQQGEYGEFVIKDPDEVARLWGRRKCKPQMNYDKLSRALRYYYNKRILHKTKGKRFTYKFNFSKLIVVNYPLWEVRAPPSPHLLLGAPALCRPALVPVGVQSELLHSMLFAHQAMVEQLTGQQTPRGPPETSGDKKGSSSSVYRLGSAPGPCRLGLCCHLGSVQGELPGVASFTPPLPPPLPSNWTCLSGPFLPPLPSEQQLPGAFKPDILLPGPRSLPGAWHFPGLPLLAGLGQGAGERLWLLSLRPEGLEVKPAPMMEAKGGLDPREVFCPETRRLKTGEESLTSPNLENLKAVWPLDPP
Conditions: protein: recombinant; tags: N-terminal GST; dsDNA, one strand shown. The procedure, abridged:
as §1

The target of the next experiment is T8, ETS2 (Homo sapiens, UniProt P15036 1-469).
T8 sequence: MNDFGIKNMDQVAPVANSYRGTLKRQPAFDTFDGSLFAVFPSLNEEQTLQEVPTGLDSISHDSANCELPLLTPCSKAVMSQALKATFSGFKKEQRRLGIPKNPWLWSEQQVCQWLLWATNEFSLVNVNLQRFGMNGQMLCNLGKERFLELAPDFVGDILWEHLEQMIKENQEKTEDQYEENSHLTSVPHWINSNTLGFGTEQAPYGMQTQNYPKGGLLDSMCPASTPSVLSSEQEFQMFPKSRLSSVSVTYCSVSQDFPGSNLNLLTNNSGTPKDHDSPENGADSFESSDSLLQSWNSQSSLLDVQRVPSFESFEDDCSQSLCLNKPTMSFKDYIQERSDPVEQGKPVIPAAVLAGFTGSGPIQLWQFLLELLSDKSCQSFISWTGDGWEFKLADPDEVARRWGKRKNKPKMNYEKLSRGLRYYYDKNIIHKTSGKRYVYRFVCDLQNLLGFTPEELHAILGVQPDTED
The following applies: protein: recombinant; tags: N-terminal GST; dsDNA, one strand shown. The procedure, abridged:
as §1

The next experiment addresses T9, SPDEF (Homo sapiens, UniProt O95238 1-335).
T9 sequence: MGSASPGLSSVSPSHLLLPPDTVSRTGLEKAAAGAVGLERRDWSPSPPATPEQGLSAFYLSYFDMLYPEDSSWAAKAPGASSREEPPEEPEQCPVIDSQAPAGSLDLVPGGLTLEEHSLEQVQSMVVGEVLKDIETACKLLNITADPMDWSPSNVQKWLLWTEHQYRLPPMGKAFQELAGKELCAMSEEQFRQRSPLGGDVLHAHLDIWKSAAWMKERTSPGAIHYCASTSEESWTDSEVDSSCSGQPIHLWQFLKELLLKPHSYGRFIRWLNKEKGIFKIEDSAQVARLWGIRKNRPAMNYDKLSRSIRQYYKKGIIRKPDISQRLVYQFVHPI
The following applies: protein: recombinant; tags: N-terminal GST; dsDNA, one strand shown. The procedure, abridged:
as §1

For the next experiment, the target named is T10, ETV7 (Homo sapiens, UniProt Q9Y603 1-341).
T10 sequence: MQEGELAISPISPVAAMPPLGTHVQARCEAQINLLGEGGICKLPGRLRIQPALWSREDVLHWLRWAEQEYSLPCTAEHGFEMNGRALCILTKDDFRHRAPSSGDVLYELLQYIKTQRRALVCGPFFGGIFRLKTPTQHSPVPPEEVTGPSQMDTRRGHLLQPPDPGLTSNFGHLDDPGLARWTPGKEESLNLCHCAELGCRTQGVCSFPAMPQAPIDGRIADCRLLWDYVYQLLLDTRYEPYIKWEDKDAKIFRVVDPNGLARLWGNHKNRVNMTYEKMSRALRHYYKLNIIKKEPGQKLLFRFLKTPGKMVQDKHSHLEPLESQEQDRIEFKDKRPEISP
Conditions: protein: recombinant; tags: N-terminal GST; dsDNA, one strand shown. The procedure, abridged: as §1

For another experiment, the target named is T11, ELF5 (Homo sapiens, UniProt Q9UKW6-2 1-255).
T11 sequence: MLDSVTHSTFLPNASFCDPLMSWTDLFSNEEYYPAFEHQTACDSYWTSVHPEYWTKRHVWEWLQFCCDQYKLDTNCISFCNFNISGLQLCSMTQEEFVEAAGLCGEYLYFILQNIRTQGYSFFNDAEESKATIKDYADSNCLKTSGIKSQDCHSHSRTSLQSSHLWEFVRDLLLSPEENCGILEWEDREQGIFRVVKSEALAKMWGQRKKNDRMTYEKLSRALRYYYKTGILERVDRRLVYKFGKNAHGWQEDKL
Conditions: protein: recombinant; tags: N-terminal GST; dsDNA, one strand shown. The procedure, abridged:
as §1

The target in the next experiment is T12, ETV3 (Homo sapiens, UniProt P41162-2 1-143).
T12 sequence: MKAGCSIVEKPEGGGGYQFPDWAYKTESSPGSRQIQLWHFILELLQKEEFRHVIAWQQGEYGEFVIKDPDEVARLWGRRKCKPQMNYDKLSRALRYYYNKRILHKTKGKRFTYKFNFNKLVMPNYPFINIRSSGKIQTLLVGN
The following applies: protein: recombinant; tags: N-terminal GST; dsDNA, one strand shown. The procedure, abridged: as §1

Another experiment deals with ETV6 (Homo sapiens, UniProt P41212 1-452). Conditions: protein: recombinant; tags: N-terminal GST; dsDNA, one strand shown. The procedure, abridged: as §1
ETV6, sequence (P41212 whole entry): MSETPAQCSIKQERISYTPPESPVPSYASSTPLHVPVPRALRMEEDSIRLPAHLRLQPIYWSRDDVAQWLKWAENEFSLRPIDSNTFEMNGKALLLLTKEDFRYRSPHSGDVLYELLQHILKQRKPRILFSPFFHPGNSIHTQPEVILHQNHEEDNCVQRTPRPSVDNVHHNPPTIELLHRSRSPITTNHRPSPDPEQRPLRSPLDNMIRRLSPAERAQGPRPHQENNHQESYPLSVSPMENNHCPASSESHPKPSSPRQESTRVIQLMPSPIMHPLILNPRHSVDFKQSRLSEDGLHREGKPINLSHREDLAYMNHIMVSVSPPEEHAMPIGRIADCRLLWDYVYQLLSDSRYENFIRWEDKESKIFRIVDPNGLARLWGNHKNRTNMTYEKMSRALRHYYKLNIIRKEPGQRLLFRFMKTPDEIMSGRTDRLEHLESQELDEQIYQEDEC

ELF4, sequence (Q99607 whole entry): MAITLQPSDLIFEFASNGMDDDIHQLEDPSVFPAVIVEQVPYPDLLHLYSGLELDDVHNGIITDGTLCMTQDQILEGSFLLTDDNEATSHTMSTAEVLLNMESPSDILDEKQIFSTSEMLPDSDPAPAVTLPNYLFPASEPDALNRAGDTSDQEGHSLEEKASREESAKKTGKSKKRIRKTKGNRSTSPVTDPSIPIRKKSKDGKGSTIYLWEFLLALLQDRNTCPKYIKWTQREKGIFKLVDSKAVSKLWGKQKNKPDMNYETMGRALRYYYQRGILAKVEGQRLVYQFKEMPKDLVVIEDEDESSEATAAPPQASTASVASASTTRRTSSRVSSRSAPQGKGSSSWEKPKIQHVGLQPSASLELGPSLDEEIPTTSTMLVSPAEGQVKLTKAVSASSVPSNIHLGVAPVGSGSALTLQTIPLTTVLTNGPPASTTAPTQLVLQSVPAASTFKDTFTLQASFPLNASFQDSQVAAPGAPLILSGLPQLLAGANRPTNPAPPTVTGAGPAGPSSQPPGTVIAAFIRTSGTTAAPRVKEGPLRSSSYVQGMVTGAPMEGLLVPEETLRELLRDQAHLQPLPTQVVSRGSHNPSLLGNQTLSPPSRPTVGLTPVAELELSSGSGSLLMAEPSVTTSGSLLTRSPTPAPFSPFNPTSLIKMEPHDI
HSF1, sequence (Q00613 whole entry): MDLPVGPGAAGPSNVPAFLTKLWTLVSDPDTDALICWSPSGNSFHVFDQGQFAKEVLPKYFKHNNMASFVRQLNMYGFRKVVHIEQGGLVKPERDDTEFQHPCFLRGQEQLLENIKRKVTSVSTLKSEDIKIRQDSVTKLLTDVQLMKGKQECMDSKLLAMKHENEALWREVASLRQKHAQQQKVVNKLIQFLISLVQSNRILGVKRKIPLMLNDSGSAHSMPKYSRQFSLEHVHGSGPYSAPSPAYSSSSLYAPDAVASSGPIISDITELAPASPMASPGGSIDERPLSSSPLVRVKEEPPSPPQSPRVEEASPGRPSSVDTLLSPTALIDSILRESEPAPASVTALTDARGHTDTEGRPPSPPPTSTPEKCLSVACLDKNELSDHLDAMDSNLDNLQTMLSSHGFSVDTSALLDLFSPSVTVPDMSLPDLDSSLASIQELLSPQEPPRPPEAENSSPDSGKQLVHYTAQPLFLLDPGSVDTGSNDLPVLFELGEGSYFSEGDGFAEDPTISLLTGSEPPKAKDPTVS
ETV1, sequence (P50549 whole entry): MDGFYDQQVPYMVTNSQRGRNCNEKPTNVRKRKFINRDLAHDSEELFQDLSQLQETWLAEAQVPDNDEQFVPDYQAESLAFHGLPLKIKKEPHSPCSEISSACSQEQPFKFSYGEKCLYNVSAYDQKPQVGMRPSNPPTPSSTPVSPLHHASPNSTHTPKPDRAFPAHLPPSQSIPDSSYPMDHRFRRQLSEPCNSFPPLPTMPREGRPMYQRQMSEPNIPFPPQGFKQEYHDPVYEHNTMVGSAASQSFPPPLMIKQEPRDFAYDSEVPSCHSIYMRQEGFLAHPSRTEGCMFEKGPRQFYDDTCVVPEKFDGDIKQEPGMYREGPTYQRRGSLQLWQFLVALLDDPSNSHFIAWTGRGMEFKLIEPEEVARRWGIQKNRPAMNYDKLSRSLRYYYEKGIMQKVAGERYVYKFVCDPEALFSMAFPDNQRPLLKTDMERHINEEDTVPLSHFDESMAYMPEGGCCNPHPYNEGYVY
CRX, sequence (O43186 whole entry): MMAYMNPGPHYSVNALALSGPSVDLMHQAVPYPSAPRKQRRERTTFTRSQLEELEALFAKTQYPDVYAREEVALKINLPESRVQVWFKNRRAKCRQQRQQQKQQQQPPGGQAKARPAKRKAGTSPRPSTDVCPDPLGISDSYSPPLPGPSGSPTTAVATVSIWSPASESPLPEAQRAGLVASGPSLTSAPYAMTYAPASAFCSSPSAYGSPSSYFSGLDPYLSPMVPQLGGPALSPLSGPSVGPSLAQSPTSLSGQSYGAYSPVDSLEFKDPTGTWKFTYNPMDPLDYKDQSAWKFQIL
ETV5, sequence (P41161 whole entry): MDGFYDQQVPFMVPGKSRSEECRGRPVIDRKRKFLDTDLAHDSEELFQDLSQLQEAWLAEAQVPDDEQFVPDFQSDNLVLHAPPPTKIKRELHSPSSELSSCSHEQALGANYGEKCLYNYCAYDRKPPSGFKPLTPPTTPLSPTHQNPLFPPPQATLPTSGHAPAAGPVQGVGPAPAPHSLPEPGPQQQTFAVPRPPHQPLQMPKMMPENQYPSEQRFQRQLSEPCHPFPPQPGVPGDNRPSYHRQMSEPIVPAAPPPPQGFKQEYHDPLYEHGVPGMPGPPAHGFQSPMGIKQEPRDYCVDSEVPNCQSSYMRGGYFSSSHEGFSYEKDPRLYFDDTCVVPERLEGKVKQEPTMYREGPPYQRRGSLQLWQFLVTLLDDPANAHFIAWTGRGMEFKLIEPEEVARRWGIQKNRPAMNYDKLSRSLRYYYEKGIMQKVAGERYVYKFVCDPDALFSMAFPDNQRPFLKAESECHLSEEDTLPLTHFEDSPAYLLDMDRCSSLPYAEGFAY

For TTCCCG, the binding signal was 1.85 fold enrichment (6-mer frequency, TF over GST control) with FEV; 2.08 fold enrichment (6-mer frequency, TF over GST control) with ETV5; 2.46 fold enrichment (6-mer frequency, TF over GST control) with HSF1; 1.91 fold enrichment (6-mer frequency, TF over GST control) with SPIC; 1.73 fold enrichment (6-mer frequency, TF over GST control) with ELF4; 1.69 fold enrichment (6-mer frequency, TF over GST control) with ELK4. Moreover, the binding signal was 1.87 fold enrichment (6-mer frequency, TF over GST control) with ETV2; 1.64 fold enrichment (6-mer frequency, TF over GST control) in the experiment with ELF3; 1.7 fold enrichment (6-mer frequency, TF over GST control) in the experiment with CRX; 1.88 fold enrichment (6-mer frequency, TF over GST control) with ETV1; 1.75 fold enrichment (6-mer frequency, TF over GST control) with ERF; 1.9 fold enrichment (6-mer frequency, TF over GST control) in the experiment with ETV3L. Besides, the binding signal with ETS2 is 1.97 fold enrichment (6-mer frequency, TF over GST control); with SPDEF it was 2.05 fold enrichment (6-mer frequency, TF over GST control); in the experiment with ETV7, 1.88 fold enrichment (6-mer frequency, TF over GST control); in the experiment with ELF5, 2.91 fold enrichment (6-mer frequency, TF over GST control); with ETV3, 1.92 fold enrichment (6-mer frequency, TF over GST control); in the experiment with ETV6, 2.15 fold enrichment (6-mer frequency, TF over GST control).

For the origin of these results see publication PMC7862700, “An all-to-all approach to the identification of sequence-specific readers for epigenetic DNA modifications on cytosine”.
